Source: PubChem BioAssay (Tox21)
Records with an inconclusive call do not appear. Entries that show only a call come without a potency. Activity calls are given as the source filed them. Unless noted, the call rests on the fitted dose curve.

Legend:
[1] = qHTS assay to identify small molecule agonists of the vitamin D receptor (VDR) signaling pathway - cell viability counter screen (AID 743224; active means well fitted curve in the direction sought with a large enough effect in the repeat runs; an effect the other way counts as inactive or inconclusive; further: nearly all actives have a fitted effect of over 50% in size); details: VDR-bla HEK293T viability, CellTiter-Glo luminescence, 16 h; series mostly up to 62.6 µM
How it was run: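 Compounds were pin-transferred onto VDR-bla cells plated 4 h earlier; following 16 h incubation at 37C, cell viability was quantified by CellTiter-Glo luminescence after 30 min at room temperature.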

[2] = qHTS assay to identify small molecule antagonists of the vitamin D receptor (VDR) signaling pathway - cell viability counter screen (AID 743225; active means well fitted curve in the direction sought with a large enough effect in the repeat runs; an effect the other way counts as inactive or inconclusive; further: nearly all actives have a fitted effect of over 50% in size); details: VDR-bla HEK293T viability, CellTiter-Glo luminescence, 16 h; series mostly up to 61 µM
How it was run: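 Cells (VDR-UAS-bla HEK 293T) are plated, rested 4 h at 37C, dosed with compound and 3 nM final 1-alpha,25-dihydroxy vitamin D3, and incubated 16 h. Viability is taken from CellTiter-Glo luminescence in the reporter wells.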

[3] = qHTS assay to identify small molecule agonists of the NFkB signaling pathway (AID 1159509; active means well fitted curve in the direction sought with a large enough effect in the signal ratio in the repeat runs, not every such curve was filed as active; the % refers to the signal ratio); details: NFkB-bla ME-180 cells, beta-lactamase FRET ratio, 5 h; series mostly up to 61 µM
How it was run: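 Readout: FRET fluorescence, 405 nm excitation, 460/530 nm emission; beta-lactamase expression disrupts FRET. Cells: ME-180 stably carrying NF-kB-driven bla reporter. Compound exposure 5 hr, 37 C, 5% CO2.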

[4] = qHTS assay to identify small molecule agonists of the NFkB signaling pathway - cell viability counter screen (AID 1159515); details: NFkB-bla ME-180 viability, CellTiter-Glo luminescence, 5 h; series mostly up to 61 µM; further: nearly all actives have a fitted effect of over 55% in size
How it was run: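 Parallel cytotoxicity counter screen in ME-180 cells carrying an NFkB-response-element beta-lactamase reporter, 2,000 cells/well. Compound exposure lasted 5 hr at 37 C, 5% CO2. Cell viability was quantified by CellTiter-Glo luminescence.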

[5] = qHTS assay to identify small molecule agonists of the endoplasmic reticulum stress response signaling pathway (AID 1159516; active means well fitted activation curve with a large enough effect in the signal ratio in the repeat runs, not every such curve was filed as active; the % refers to the signal ratio); details: ESRE-bla HeLa, ER stress beta-lactamase reporter, 5 h; series mostly up to 61 µM
How it was run: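 Using a HeLa line with an ESRE-driven beta-lactamase gene, agonist activity was measured by FRET substrate fluorescence (460 and 530 nm emission) after cells were treated with compounds for 5 hr at 37 C and 5% CO2.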

[6] = qHTS assay to identify small molecule agonists of the endoplasmic reticulum stress response signaling pathway - cell viability counter screen (AID 1159517); details: ESRE-bla HeLa viability, CellTiter-Glo luminescence, 5 h; series mostly up to 61 µM;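 further: HeLa cells carrying an ER stress response element beta-lactamase reporter; nearly all actives have a fitted effect of over 50% in size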
How it was run: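 After overnight attachment, ESRE-bla HeLa cells were treated with Tox21 library compounds for 5 hr. CellTiter-Glo luminescence, read 30 min post-addition at room temperature, reported viability.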

[7] = qHTS assay to identify small molecule antagonists of the retinoid-related orphan receptor gamma (ROR-gamma) signaling pathway - cell viability counter screen (AID 1159520; active means well fitted curve in the direction sought with a large enough effect in the repeat runs; an effect the other way counts as inactive or inconclusive; further: nearly all actives have a fitted effect of over 50% in size; further: potency means the concentration at half of the fitted maximal effect); details: Tet-on RORgamma CHO cells viability, ATP luminescence, 16 h; series mostly up to 92.4 µM
How it was run: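 Cytotoxicity was read from cellular ATP (CellTiter-Glo luminescence) after 16 hr at 37 C with 1 uM doxycycline induction. The inducer was added 2 hr after compound transfer to Tet-on ROR gamma CHO cells.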

[8] = biological target: Nuclear receptor ROR-gamma (Homo sapiens) (UniProt P51449); test: qHTS assay to identify small molecule antagonists of the retinoid-related orphan receptor gamma (ROR-gamma) signaling pathway (AID 1159521; active means well fitted curve in the direction sought with a large enough effect in the repeat runs; an effect the other way counts as inactive or inconclusive); details: Tet-on RORgamma CHO cells, RORE-luciferase, 16 h; series mostly up to 92.4 µM
How it was run: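 RORγ antagonism is scored from reduced reporter luminescence in Tet-on CHO cells. Induction used 1 uM final doxycycline hyclate for 16 h at 37 C, following a 2 h compound exposure.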

[9] = qHTS assay to identify small molecule agonists of the AP-1 signaling pathway - cell viability counter screen (AID 1159525); details: ME-180 AP-1-bla cells viability, ATP luminescence, 5 h; series mostly up to 76.8 µM; further: nearly all actives have a fitted effect of over 55% in size
How it was run: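 Intracellular ATP by Cell Titer Glo luminescence (30 min, RT) in the same ME-180 AP-1-bla wells after the 5 h compound exposure at 37 °C. Normalised to tetra n-octyl ammonium bromide and DMSO controls.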

[10] = qHTS assay to identify small molecule agonists of the AP-1 signaling pathway (AID 1159526); details: ME-180 (cervical carcinoma) AP-1-bla reporter, beta-lactamase FRET ratio, 5 h; series mostly up to 76.8 µM

SMILES	outcome [1]	outcome [2]	outcome [3]	outcome [4]	outcome [5]	outcome [6]	Potency [7]	Potency [8]	outcome [9]	Potency [10]
C=CCn1c(=O)n([C@@H]2O[C@H](CO)[C@@H](O)[C@H]2O)c2nc(N)[nH]c(=O)c21	inactive	inactive	inactive	inactive	inactive	inactive	inactive	inactive	inactive	inactive
COCc1ccc(COC)cc1	inactive		inactive	inactive	inactive	inactive		inactive	inactive	inactive
OCC(O)[C@@H](O)[C@H](O)[C@H](O)CO[C@H]1O[C@H](CO)[C@@H](O)[C@H](O)[C@H]1O (some centres undefined)	inactive	inactive	inactive	inactive	inactive	inactive	inactive	inactive		inactive
O=C1CC2(CCCC2)CC(=O)N1	inactive	inactive	inactive	inactive	inactive	inactive	inactive	inactive		inactive
CCCCC1CCCCC(=O)O1 (centres undefined)	inactive	inactive	inactive	inactive	inactive	inactive	inactive	inactive	inactive	inactive
O=C(O)c1ccc[n+]([O-])c1	inactive	inactive	inactive	inactive	inactive	inactive	inactive	inactive		inactive
O=C(O)c1cccc(C(=O)O)n1	inactive		inactive	inactive	inactive	inactive		inactive	inactive	inactive
CC(C)CCCC(C)CCCC(C)CCCCC(C)CCCC(C)CCCC(C)C (centres undefined)		inactive	inactive	inactive	inactive	inactive	inactive	inactive	inactive	inactive
COC(=O)CCCC(=O)O	inactive	inactive	inactive	inactive	inactive	inactive	inactive	inactive	inactive	inactive
CC(C)COC(=O)C(C)C	inactive	inactive	inactive	inactive	inactive	inactive	inactive	inactive		inactive
Cc1nc(-c2ccc(OCC(C)C)c(C#N)c2)sc1C(=O)O	inactive		inactive	inactive	inactive	inactive	inactive	inactive		inactive
CC(=O)c1ccc(C)cc1	inactive	inactive	inactive	inactive	inactive	inactive	inactive	inactive	inactive	inactive
CC1=CCC2C(C1)C2(C)C (centres undefined)	inactive	inactive	inactive	inactive	inactive	inactive	inactive	inactive	inactive	inactive
CCC(C)(C)C1CCC(OC)CC1 (centres undefined)	inactive	inactive	inactive	inactive	inactive	inactive	48.6 µM (active)	inactive		inactive
O=C1OC(=O)c2cc([N+](=O)[O-])ccc21	inactive	inactive	inactive	inactive	inactive	inactive		inactive		inactive
CO	inactive	inactive	inactive	inactive		inactive	inactive	inactive	inactive	inactive
CCCCCCCCCCCCCCCCCCOCC(O)CO (centres undefined)	inactive	inactive	inactive	inactive	inactive	inactive		inactive		inactive
COC(=O)[C@H]1[C@H]2C[C@@H]3c4[nH]c5cc(OC)ccc5c4CCN3C[C@H]2C[C@@H](OC(=O)COc2ccc(OC)cc2)[C@@H]1OC	inactive	inactive	inactive	inactive	inactive	inactive		inactive	inactive	inactive
C=C(C)C(=O)NCCCN(C)C	inactive	inactive	inactive	inactive		inactive	inactive	inactive	inactive	inactive
O=C(O)C1CCC1	inactive	inactive	inactive	inactive		inactive	inactive	inactive	inactive	inactive
CC(C=O)Cc1ccc(C(C)C)cc1 (centres undefined)	inactive	inactive	inactive	inactive	inactive	inactive		inactive	inactive	inactive
